# Measurements from the supplement of paper PMC3724861.
# This excerpt belongs to a sample that is enriched for hits. How many sequences the whole screen found active is unknown.
# System: T1, Caupolican (Caup) homeodomain DNA-binding domain
# T1 sequence: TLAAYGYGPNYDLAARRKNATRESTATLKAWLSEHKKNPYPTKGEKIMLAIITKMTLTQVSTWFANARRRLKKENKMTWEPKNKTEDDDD
# Test: PBM E-score (8-mer, recovered from the published 9-mer minima) (E-score (dimensionless, -0.5 to 0.5)); Drosophila protein; higher = stronger relative binding preference, active = 0.31 or more
# Experimental: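 Protein binding microarray (PBM): in vitro transcribed/translated Caupolican (Caup) homeodomain DNA-binding domain (residues 214-303) applied at 100 nM to a universal 8-mer PBM array (Agilent AMADID 015681). The 8-mer enrichment score (E-score, range -0.5 to 0.5) was computed, and each 9-mer score is the minimum E-score of its two constituent 8-mers. The E-score is the same for a 9-mer and its reverse complement; 0.31 is the stated binding threshold.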
row,Sequence,PBM E-score
1,AGTTGTCG,0.235 (inactive)
2,ACGCGACT,0.0019 (inactive)
3,GACATCAA,0.296 (inactive)
4,AGACAACG,0.231 (inactive)
5,CCAACATA,0.211 (inactive)
6,GGCATGCA,0.0214 (inactive)
7,ATGTACTG,0.339 (active)
8,AGAGGTAC,0.0429 (inactive)
9,ATGATGTA,≥ 0.383 (active)
10,AGGTTACA,0.191 (inactive)
11,AGATGTCA,0.279 (inactive)
12,ACACCCGC,-0.0419 (inactive)
13,CACAACAC,0.265 (inactive)
14,AACCATGC,0.0352 (inactive)
15,AATAACAG,0.241 (inactive)
16,ATGTGTTG,0.34 (active)
17,AAATCTAA,0.0434 (inactive)
18,CAAGCTGA,0.031 (inactive)
19,AATACATT,0.225 (inactive)
20,GAATACAC,0.25 (inactive)
21,CCCGCTAA,-0.182 (inactive)
22,TCATGTCA,0.391 (active)
23,AAAGTACA,0.276 (inactive)
24,GAAAATCA,0.141 (inactive)

row,Sequence,PBM E-score
1,TCTTGCAA,0.0461 (inactive)
2,ATGTTGAC,0.322 (active)
3,AGAACGCC,-0.114 (inactive)
4,GTTACAGA,0.172 (inactive)
5,GGCTTGAA,-0.103 (inactive)
6,ATGGACGG,-0.0288 (inactive)
7,CCTTGTCG,0.277 (inactive)
8,AACGAGGA,0.0777 (inactive)
9,AAACTTTC,-0.0217 (inactive)
10,TCGGCAAA,-0.0466 (inactive)
11,CAATTACC,-0.00996 (inactive)
12,ACGTTCCG,-0.0768 (inactive)
13,AAGCACTG,0.0317 (inactive)
14,ACATGTGA,0.312 (active)
15,CTTTTCGC,-0.012 (inactive)
16,CGATGTCA,0.311 (active)
17,AGCAGTCG,-0.15 (inactive)
18,TAAAAAGA,0.0988 (inactive)
19,ACAACAGG,0.192 (inactive)
20,GCACAATA,0.0168 (inactive)
21,AAGAACAG,0.172 (inactive)
22,CATGTATC,0.408 (active)
23,GCTGTTAA,0.0966 (inactive)
24,ACTAGCCA,0.0322 (inactive)

row,Sequence,PBM E-score
1,ACCCAGGC,-0.17 (inactive)
2,CATCTCAG,-0.0232 (inactive)
3,CATGTTCG,0.399 (active)
4,CGATGTTC,0.249 (inactive)
5,ATCTCCCC,-0.153 (inactive)
6,ATGTAAAT,0.352 (active)
7,GCATTACA,0.267 (inactive)
8,GGAACATA,0.271 (inactive)
9,AAGCTGTG,0.00524 (inactive)
10,AACATGGT,0.37 (active)
11,CCTGTATC,0.125 (inactive)
12,CATGACTA,0.198 (inactive)
13,ATTCTCCG,-0.0182 (inactive)
14,ACTAGCTC,0.0549 (inactive)
15,GCACATGC,-0.0345 (inactive)
16,CCCCTTCG,-0.25 (inactive)
17,CCTGGTGA,-0.102 (inactive)
18,GCGTAGTA,0.0285 (inactive)
19,ACACGGTC,0.219 (inactive)
20,AGACAACA,0.349 (active)
21,ATATGAAT,0.107 (inactive)
22,TACAAGAA,0.351 (active)
23,CTATACGA,0.0334 (inactive)
24,CCGAGTCG,-0.169 (inactive)

row,Sequence,PBM E-score
1,TAGTTTAA,0.218 (inactive)
2,ATCAACAT,0.371 (active)
3,CGAGACAA,0.0948 (inactive)
4,CTGTTTTC,0.134 (inactive)
5,AGAACACT,0.108 (inactive)
6,CCCTCTAG,-0.126 (inactive)
7,AACGCCCG,-0.108 (inactive)
8,CGACAACA,0.342 (active)
9,ATTCGGAA,0.0171 (inactive)
10,GTGTGTAA,0.275 (inactive)
11,CGAGAAGC,-0.0725 (inactive)
12,CCGCTACA,0.0971 (inactive)
13,ACCCTGGG,-0.105 (inactive)
14,ACGGGTAC,0.103 (inactive)
15,GCCTTGAA,-0.119 (inactive)
16,AAAGTTGG,0.0235 (inactive)
17,CATGTTGA,0.38 (active)
18,CAGAACAC,0.215 (inactive)
19,CGGCCTAC,-0.0509 (inactive)
20,CTGGGCTC,-0.186 (inactive)
21,AGACTGTG,0.0481 (inactive)
22,GACATACA,0.389 (active)
23,CCCGATCC,-0.127 (inactive)
24,CTATGTGC,0.0747 (inactive)

row,Sequence,PBM E-score
1,AAAATGTT,0.249 (inactive)
2,ATATACAA,≥ 0.355 (active)
3,GAATGACA,0.259 (inactive)
4,CATTTCAG,0.00691 (inactive)
5,ACCTTCGT,-0.0522 (inactive)
6,GACTCAAC,0.0307 (inactive)
7,CACAAGTG,0.111 (inactive)
8,GGACATAA,0.211 (inactive)
9,CCTGTCAC,0.144 (inactive)
10,GGTGTCAA,0.197 (inactive)
11,AACAAGTC,0.278 (inactive)
12,AAACATGC,0.342 (active)
13,AGCATGTC,0.376 (active)
14,ACCGTGTG,0.115 (inactive)
15,GGTACACA,0.28 (inactive)
16,AGGAGTTG,0.0303 (inactive)
17,AGAGTCAC,-0.0337 (inactive)
18,GGCTTAGA,-0.112 (inactive)
19,CACATGCC,0.0641 (inactive)
20,AGACATGC,0.303 (inactive)
21,GCGTGTAC,0.367 (active)
22,ACGTATCG,0.15 (inactive)
23,ATGTAAAA,0.354 (active)
24,CGCTTGAA,0.0019 (inactive)

row,Sequence,PBM E-score
1,AGCCCATG,0.00842 (inactive)
2,CAAATGTA,0.294 (inactive)
3,CTATGTGA,0.137 (inactive)
4,AGGTAAAA,0.0159 (inactive)
5,GAGCCTCA,-0.214 (inactive)
6,GATGGGGC,-0.192 (inactive)
7,AACGTGAG,-0.0335 (inactive)
8,AAGGTACC,-0.127 (inactive)
9,ACATAATC,0.202 (inactive)
10,AATCGGTG,0.0507 (inactive)
11,GTACATTA,0.322 (active)
12,ATTACATA,≥ 0.385 (active)
13,CACATGAC,0.242 (inactive)
14,ACACGACT,0.251 (inactive)
15,CGGGAACA,0.176 (inactive)
16,ACAAACAT,0.368 (active)
17,AAGAACAC,0.312 (active)
18,GACAACAC,0.352 (active)
19,CGGTGTTA,0.179 (inactive)
20,ATGAACAA,0.286 (inactive)
21,CGCATGGA,-0.0924 (inactive)
22,TCTGTAAA,0.0832 (inactive)
23,CCATGTTC,0.368 (active)
24,ACACGAGG,0.111 (inactive)

row,Sequence,PBM E-score
1,ATTGTCAA,0.183 (inactive)
2,GCTCCACC,-0.174 (inactive)
3,CGCGTACC,-0.0687 (inactive)
4,ACATTTTC,0.161 (inactive)
5,AACACACA,≥ 0.313 (active)
6,ACCATAAT,0.119 (inactive)
7,ATCTGATG,0.072 (inactive)
8,ACTATGTA,0.312 (active)
9,TGCGCCCA,-0.134 (inactive)
10,CATATCTC,0.0782 (inactive)
11,ACTACACA,≥ 0.357 (active)
12,TAAGGGGA,-0.0541 (inactive)
13,CATCTAAG,-0.0746 (inactive)
14,CCCACAGG,-0.142 (inactive)
15,AACATAAA,0.286 (inactive)
16,CATCTAGG,-0.0637 (inactive)
17,GTGTCACA,0.29 (inactive)
18,CATCCCAC,-0.133 (inactive)
19,CCAGTAAC,-0.0237 (inactive)
20,TGTGAACA,0.31 (active)
21,CGTGTACA,≥ 0.441 (active)
22,AATGACAG,0.219 (inactive)
23,ATCCCCAC,-0.0707 (inactive)
24,ACGTAACA,0.263 (inactive)

row,Sequence,PBM E-score
1,CGAAGGTC,-0.156 (inactive)
2,CGCATGTC,0.348 (active)
3,ATGTCCAG,0.2 (inactive)
4,ACAGGCGC,-0.0681 (inactive)
5,CGGTGTCA,0.193 (inactive)
6,CTGAGCGC,-0.211 (inactive)
7,AGAAGATC,-0.0662 (inactive)
8,AACGATGC,-0.051 (inactive)
9,GAACATGA,0.421 (active)
10,CCTCCAAC,-0.102 (inactive)
11,AGATCATC,0.12 (inactive)
12,TGTACCAA,0.312 (active)
13,GCCCTTCC,-0.169 (inactive)
14,ATCGTGTG,0.149 (inactive)
15,CAACATGA,0.344 (active)
16,ACAAGCAG,0.229 (inactive)
17,GACAAACA,0.312 (active)
18,AATGTCCA,0.251 (inactive)
19,AATATGTG,0.259 (inactive)
20,CACGTGTC,0.266 (inactive)
21,CAACATAA,0.295 (inactive)
22,ACGTACAG,0.103 (inactive)
23,ATTGTATC,0.215 (inactive)
24,AGTTAAGC,0.0239 (inactive)

row,Sequence,PBM E-score
1,CGATATAC,0.0606 (inactive)
2,GGTATTGA,0.058 (inactive)
3,ATGTCAAG,0.309 (inactive)
4,CTGTTACA,0.33 (active)
5,GTTCGCGA,0.066 (inactive)
6,ACGATGTC,0.261 (inactive)
7,AGAACATC,0.235 (inactive)
8,CATGTTAA,0.446 (active)
9,ACTGTATA,0.143 (inactive)
10,GAGCAGAC,-0.0808 (inactive)
11,CTGTAATC,0.162 (inactive)
12,ATTACAAC,0.37 (active)
13,CGAACCAC,-0.0921 (inactive)
14,ACCCGATC,-0.0489 (inactive)
15,GCACACCC,-0.143 (inactive)
16,GATTACAC,0.318 (active)
17,ATTACAGC,0.128 (inactive)
18,TGACACAA,0.259 (inactive)
19,AACTTGTG,0.147 (inactive)
20,AAGAGAAG,-0.0176 (inactive)
21,ATACAACA,0.373 (active)
22,AATGTATC,0.314 (active)
23,CAACACAA,0.241 (inactive)
24,GTTGTGTA,0.298 (inactive)

row,Sequence,PBM E-score
1,AGTGTTTA,0.176 (inactive)
2,GTATGAGA,0.0966 (inactive)
3,GCTCCTCA,-0.234 (inactive)
4,CTGCATGA,-0.0538 (inactive)
5,ATGTTATG,0.338 (active)
6,ATACAAGC,0.316 (active)
7,AAATCACA,0.108 (inactive)
8,GCAAGACA,0.0548 (inactive)
9,GACGCACA,-0.0232 (inactive)
10,AACAACTG,0.208 (inactive)
11,ATGTTACC,0.331 (active)
12,GAAGTACA,0.269 (inactive)
13,ATCACTAG,0.138 (inactive)
14,ACGTAATC,0.155 (inactive)
15,ACCAATCC,-0.0418 (inactive)
16,TGCAGTAA,0.0534 (inactive)
17,CCCTGTCG,-0.0227 (inactive)
18,ATCGTGCA,0.127 (inactive)
19,TAGTAACA,≥ 0.316 (active)
20,TCATCACA,0.14 (inactive)
21,ACAACCTC,0.169 (inactive)
22,AATCGTGC,0.105 (inactive)
23,AAACTTGG,-0.0323 (inactive)
